The values that follow come from PubChem BioAssay (NCATS).

Molecules are shown by their SMILES. Results filed as inconclusive are left out. Entries that show only a call come without a potency. Calls of active or inactive are those of the source. Calls come from the whole dose curve; as a rule, active = well fitted inhibition curve with a large enough effect; inconclusive = small, poorly fitted or top-dose-only effect; inactive = no such curve, though single readings can be large or run the other way.

Assay [1] in a line: qHTS assay for measurement of the activity of small molecule inhibitors on Zika virus induced Caspase-3 activity in human iPSC derived neural progenitor cells (hNPCs) (AID 1224857). Note: nearly all actives have a fitted effect of over 65% in size. The method, boiled down:
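Values are percent inhibition of virus-induced caspase-3/7 signal, scaled between uninfected cells and ZIKV-infected cells. Infection used 2 FFU/cell for 6 h after 1 h compound exposure.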
For orientation: In qHTS, concentration-response curves come from the screen itself.

The nature of assay [2]: qHTS assay for measurement of the activity of small molecule inhibitors on Zika virus induced Caspase-3 activity in human astrocytoma cells (AID 1224859). The essentials: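 Compound added 1 h pre-infection; ZIKV 2 FFU/cell on SNB-19 cells, 6 h, 37 C/5% CO2. Caspase-Glo 3/7 luminescence; values as % inhibition of ZIKV-induced caspase activity.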

Take `CC[N+]1(CC)CCC(=C(c2ccccc2)c2ccccc2)C1C` (centres undefined): the Potency result in assay [1] was “inactive”. The result in assay [2] was inactive.
Consider `NS(=O)(=O)c1cc(C(=O)NN2C[C@H]3[C@H]4CCC(C4)[C@H]3C2)ccc1Cl`, for which the Potency entry in assay [1] was “inactive”. The compound was classed as inactive in assay [2].
As to `Cc1sccc1Br`, the Potency result in assay [1] was “inactive”. In addition, the compound was called inactive in assay [2].
Turning to `CN1CCCN(C(c2ccccc2)c2ccc(Cl)cc2)CC1` (centres undefined), the Potency entry in assay [1] is “inactive”. The result in assay [2] was inactive.
As to `COCCc1ccccn1`, the Potency result in assay [1] is “inactive”. For the same compound, the compound was classed as inactive in assay [2].
Turning to `Oc1ccccc1-c1nnco1`, the Potency entry in assay [1] was “inactive”. The compound was called inactive in assay [2].
Consider `Cc1ccc(C(C)OC(=O)C2(C)CCC(C(=O)O)C2(C)C)cc1` (centres undefined), for which, in assay [1], the Potency result is “inactive”. Besides, in assay [2], the compound was classed as inactive.
In the case of `Nc1ncnc2c1ncn2Cc1c(F)cccc1Cl`, the Potency entry in assay [1] is “inactive”. For the same compound, the result in assay [2] was inactive.
Turning to `O=C(c1cc(O)c(O)c(O)c1)c1ccc(O)c(O)c1O`, the Potency entry in assay [1] is “inactive”. Moreover, the compound was called inactive in assay [2].
Take `CN(C(=O)C(Cl)Cl)c1ccc(OC(=O)c2ccco2)cc1`: the Potency entry in assay [1] was “inactive”. Also, the outcome in assay [2] was inactive.
For the compound `Nc1nc2ccccc2n1Cc1ccc(F)cc1`, in assay [1], the Potency entry was “inactive”. Further, the compound was classed as inactive in assay [2].
Consider `CC1CC(=O)NN=C1c1ccc(NCC(C)(C)NCC(O)COc2cc(Cl)ccc2C#N)cc1` (centres undefined), for which the Potency entry in assay [1] is “inactive”. Also, in assay [2], the result was inactive.
In the case of `O=C(O)C(=O)Nc1cccc(-c2nn[nH]n2)c1`, the Potency entry in assay [1] was “inactive”. For the same compound, the call in assay [2] was inactive.
As for `C[C@@H]1C[C@H]2[C@@H]3CCC4=CC(=O)C=C[C@]4(C)[C@@]3(F)[C@@H](O)C[C@]2(C)[C@@]1(O)C(=O)COC(=O)c1ccncc1`, the Potency entry in assay [1] was “inactive”. Moreover, the result in assay [2] was inactive.
In the case of `O=C(CCCCC(=O)Nc1c(I)cc(I)c(C(=O)O)c1I)Nc1c(I)cc(I)c(C(=O)O)c1I`, the Potency entry in assay [1] was “inactive”. Moreover, the outcome in assay [2] was inactive.
On to `CCCN(CCC)C(=O)C(CCC(=O)OCCCN1CCN(CCOC(=O)Cc2c(C)n(C(=O)c3ccc(Cl)cc3)c3ccc(OC)cc23)CC1)NC(=O)c1ccccc1` (centres undefined), for which the Potency entry in assay [1] was “inactive”. Moreover, the call in assay [2] was inactive.
Turning to `Cc1ccc(CCn2c3c(c4cc(Cl)ccc42)CN(C)CC3)cn1`, the Potency entry in assay [1] is “inactive”. Further, the compound was called inactive in assay [2].
In the case of `CC(C)N(CCC(=O)c1ccc2ccccc2c1)Cc1ccccc1`, the Potency entry in assay [1] is “inactive”. The outcome in assay [2] was inactive.
In the case of `O=C(Nc1ccc(S(=O)(=O)N2CCOCC2)cc1)c1cc(Cl)ccc1NS(=O)(=O)c1ccc(Cl)s1`, the Potency entry in assay [1] is “inactive”. Moreover, the outcome in assay [2] was inactive.
Take `CC(=O)O[C@@H]1CC2C3CCc4cc(OC(=O)c5ccccc5)ccc4C3CCC2(C)[C@H]1OC(C)=O` (some centres undefined): the Potency entry in assay [1] is “inactive”. Besides, the compound was classed as inactive in assay [2].
For the compound `O=P(O)(O)OCC(O)CO` (centres undefined), in assay [1], the Potency result is “inactive”. In assay [2], the outcome was inactive.
As to `CN1CCC(=C2c3ccccc3CCc3cccnc32)CC1`, the Potency entry in assay [1] is “inactive”. The result in assay [2] was inactive.
Consider `COc1ccccc1N1CCN(CC(O)COc2cc(OC)c(OC)c(OC)c2)CC1` (centres undefined), for which the Potency entry in assay [1] is “inactive”. Further, the compound was called inactive in assay [2].
With `CCCCCOc1ccccc1/C(=C\SC)n1ccnc1`, the Potency entry in assay [1] was “inactive”. Further, the call in assay [2] was inactive.
As to `[O-][n+]1cccc(/C(Cl)=N/OC[C@@H](O)CN2CCCCC2)c1`, the Potency result in assay [1] was “inactive”. The result in assay [2] was inactive.
`Cc1cc(OCCOCC[N+](C)(C)Cc2ccccc2)ccc1C(C)(C)CC(C)(C)C`: in assay [1], the Potency entry was “inactive”. For the same compound, in assay [2], the result was inactive.
For the compound `COc1c(N2C[C@@H]3CCCN[C@@H]3C2)c(F)cc2c(=O)c(C(=O)O)cn(C3CC3)c12`, the Potency result in assay [1] is “inactive”. Further, the outcome in assay [2] was inactive.
As for `CC[C@@H]([C@H](C)O)n1ncn(-c2ccc(N3CCN(c4ccc(OC[C@@H]5CO[C@@](Cn6cncn6)(c6ccc(F)cc6F)C5)cc4)CC3)cc2)c1=O`, the Potency entry in assay [1] is “inactive”. Moreover, the compound was called inactive in assay [2].
For `O=C(O)C1CCC1`, the Potency entry in assay [1] is “inactive”. The compound was called inactive in assay [2].
With `Cc1nn(-c2ccccc2)c(C)c1/C=N/N1CCN(Cc2ccccc2)CC1`, the Potency result in assay [1] was “inactive”. The call in assay [2] was inactive.
For `CC(=O)c1ccc(O)c(C(N)=O)c1`, in assay [1], the Potency entry was “inactive”. Moreover, the outcome in assay [2] was inactive.
Regarding `O=C(O)/C=C(\CC(=O)O)C(=O)O`, the Potency result in assay [1] was “inactive”. In addition, the compound was classed as inactive in assay [2].
For the compound `Cc1coc2ccccc2c1=O`, the Potency entry in assay [1] was “inactive”. For the same compound, in assay [2], the compound was called inactive.
Regarding `Cc1ccc(C(=O)C(=O)O)cc1C`, the Potency result in assay [1] was “inactive”. Also, the result in assay [2] was inactive.
For the compound `O=C1NC(=O)/C(=C/c2ccc3c(c2)OC(F)(F)O3)S1`, in assay [1], the Potency result was “inactive”. For the same compound, the outcome in assay [2] was inactive.
With `O=C(O)CCCC[C@@H]1SC[C@@H]2NC(=O)N[C@@H]21`, the Potency result in assay [1] is “inactive”. The outcome in assay [2] was inactive.
Take `Cc1cccc(N(C)C(=S)Oc2ccc3c(c2)C2CCC3C2)c1` (centres undefined): the Potency entry in assay [1] was “inactive”. For the same compound, the call in assay [2] was inactive.
Consider `COC(=O)C1=CO[C@@H](O)[C@@H]2C(CO)=CC[C@H]12`, for which the Potency result in assay [1] was “inactive”. Moreover, the result in assay [2] was inactive.
`C[C@@H](O[C@H]1OCCN(Cc2n[nH]c(=O)[nH]2)[C@H]1c1ccc(F)cc1)c1cc(C(F)(F)F)cc(C(F)(F)F)c1`: the Potency entry in assay [1] is “inactive”. In addition, the compound was called inactive in assay [2].
`CC1(C)O[C@@H]2C[C@H]3[C@@H]4C[C@H](F)C5=CC(=O)C=C[C@]5(C)[C@@]4(F)[C@@H](O)C[C@]3(C)[C@]2(C(=O)CO)O1`: the Potency entry in assay [1] is “inactive”. The result in assay [2] was inactive.
For `O=C1Nc2cc(Cl)ccc2Oc2ccccc21`, the Potency result in assay [1] is “inactive”. Also, in assay [2], the result was inactive.
Consider `CCN1CCCC1CN` (centres undefined), for which the Potency entry in assay [1] is “inactive”. The result in assay [2] was inactive.
